Measured values published in the supplement of paper PMC11732987, “Enantioselective OTUD7B fragment discovery through chemoproteomics screening and high-throughput optimisation” (Communications Chemistry, 2025).

Columns and labels:
Test in all cases: log2 ratio of Biotin-Ahx-Ub-VS probe labelling (fragment/DMSO); higher = less target engagement (more negative = stronger competition), active = hit call of the paper (q ≤ 0.05, log2 ratio ≤ -1)
Settings in all cases: compound concentration: 200 uM; treatment time: 3 h
USP42 = biological target: T1, USP42 (UniProt Q9H9J4)
T1 sequence (whole entry): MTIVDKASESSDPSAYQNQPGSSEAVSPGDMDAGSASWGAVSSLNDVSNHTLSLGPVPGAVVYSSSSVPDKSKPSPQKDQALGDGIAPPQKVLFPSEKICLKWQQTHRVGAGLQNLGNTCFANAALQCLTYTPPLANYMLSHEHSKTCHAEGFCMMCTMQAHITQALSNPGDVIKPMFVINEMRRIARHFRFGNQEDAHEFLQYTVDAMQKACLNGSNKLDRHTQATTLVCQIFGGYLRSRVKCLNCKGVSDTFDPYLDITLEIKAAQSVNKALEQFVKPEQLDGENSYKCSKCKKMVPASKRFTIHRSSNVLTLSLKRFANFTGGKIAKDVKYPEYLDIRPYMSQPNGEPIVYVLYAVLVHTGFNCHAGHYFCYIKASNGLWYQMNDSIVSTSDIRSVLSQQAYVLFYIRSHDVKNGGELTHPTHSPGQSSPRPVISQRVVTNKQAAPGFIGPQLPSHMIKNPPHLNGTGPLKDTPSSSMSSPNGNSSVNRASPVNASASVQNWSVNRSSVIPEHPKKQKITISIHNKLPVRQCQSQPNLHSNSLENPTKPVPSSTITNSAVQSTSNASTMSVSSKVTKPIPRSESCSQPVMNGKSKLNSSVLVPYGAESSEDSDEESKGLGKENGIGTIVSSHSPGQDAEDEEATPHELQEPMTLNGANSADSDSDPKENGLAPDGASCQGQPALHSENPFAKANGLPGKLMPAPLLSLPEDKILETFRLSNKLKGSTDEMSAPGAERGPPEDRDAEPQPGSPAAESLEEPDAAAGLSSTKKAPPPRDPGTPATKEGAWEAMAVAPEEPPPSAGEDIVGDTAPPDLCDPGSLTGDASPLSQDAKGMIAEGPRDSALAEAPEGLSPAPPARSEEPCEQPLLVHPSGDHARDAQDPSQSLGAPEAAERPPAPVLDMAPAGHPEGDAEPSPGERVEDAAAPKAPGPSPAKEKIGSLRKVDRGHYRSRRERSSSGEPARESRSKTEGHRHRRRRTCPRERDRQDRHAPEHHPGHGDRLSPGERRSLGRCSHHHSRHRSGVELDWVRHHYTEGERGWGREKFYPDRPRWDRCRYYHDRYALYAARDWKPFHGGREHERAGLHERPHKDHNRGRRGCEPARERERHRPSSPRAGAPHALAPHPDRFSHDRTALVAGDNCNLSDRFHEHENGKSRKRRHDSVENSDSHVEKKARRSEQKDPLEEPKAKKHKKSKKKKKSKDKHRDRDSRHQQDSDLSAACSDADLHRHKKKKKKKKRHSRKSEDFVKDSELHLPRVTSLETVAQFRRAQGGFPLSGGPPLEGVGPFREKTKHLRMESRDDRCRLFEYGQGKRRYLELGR
Outline: (§1)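 Labelling with Biotin-Ahx-Ub-VS (0.5 µM final, 1 h) followed a 3 h triplicate treatment of HEK293T lysate (495 µg per sample, Tris/CHAPS/IGEPAL buffer with protease inhibitors) with fragment at 200 µM or vehicle. Labelled DUBs were NeutrAvidin-enriched, digested with LysC and trypsin, and run by diaPASEF LC-MS/MS. The values, average log2 fragment/vehicle ratios by unpaired t-test, come from global-median-normalised Spectronaut label-free quantities. Proteins with ≥2 unique peptides were used.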

USP46 = USP46 (UniProt P62068)
Chain of USP46 (P62068 whole entry): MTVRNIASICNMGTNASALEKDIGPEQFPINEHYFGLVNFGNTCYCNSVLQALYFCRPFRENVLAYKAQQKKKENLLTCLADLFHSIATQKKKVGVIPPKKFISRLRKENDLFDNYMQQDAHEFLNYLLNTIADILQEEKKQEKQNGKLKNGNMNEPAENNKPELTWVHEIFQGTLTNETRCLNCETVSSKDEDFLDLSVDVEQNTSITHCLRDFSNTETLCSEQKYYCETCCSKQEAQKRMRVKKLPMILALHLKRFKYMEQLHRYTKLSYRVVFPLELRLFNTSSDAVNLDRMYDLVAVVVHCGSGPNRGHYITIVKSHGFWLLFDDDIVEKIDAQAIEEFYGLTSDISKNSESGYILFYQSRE
Outline: as §1

USP47 = biological target: T2, USP47 (UniProt Q96K76)
T2 sequence (whole entry): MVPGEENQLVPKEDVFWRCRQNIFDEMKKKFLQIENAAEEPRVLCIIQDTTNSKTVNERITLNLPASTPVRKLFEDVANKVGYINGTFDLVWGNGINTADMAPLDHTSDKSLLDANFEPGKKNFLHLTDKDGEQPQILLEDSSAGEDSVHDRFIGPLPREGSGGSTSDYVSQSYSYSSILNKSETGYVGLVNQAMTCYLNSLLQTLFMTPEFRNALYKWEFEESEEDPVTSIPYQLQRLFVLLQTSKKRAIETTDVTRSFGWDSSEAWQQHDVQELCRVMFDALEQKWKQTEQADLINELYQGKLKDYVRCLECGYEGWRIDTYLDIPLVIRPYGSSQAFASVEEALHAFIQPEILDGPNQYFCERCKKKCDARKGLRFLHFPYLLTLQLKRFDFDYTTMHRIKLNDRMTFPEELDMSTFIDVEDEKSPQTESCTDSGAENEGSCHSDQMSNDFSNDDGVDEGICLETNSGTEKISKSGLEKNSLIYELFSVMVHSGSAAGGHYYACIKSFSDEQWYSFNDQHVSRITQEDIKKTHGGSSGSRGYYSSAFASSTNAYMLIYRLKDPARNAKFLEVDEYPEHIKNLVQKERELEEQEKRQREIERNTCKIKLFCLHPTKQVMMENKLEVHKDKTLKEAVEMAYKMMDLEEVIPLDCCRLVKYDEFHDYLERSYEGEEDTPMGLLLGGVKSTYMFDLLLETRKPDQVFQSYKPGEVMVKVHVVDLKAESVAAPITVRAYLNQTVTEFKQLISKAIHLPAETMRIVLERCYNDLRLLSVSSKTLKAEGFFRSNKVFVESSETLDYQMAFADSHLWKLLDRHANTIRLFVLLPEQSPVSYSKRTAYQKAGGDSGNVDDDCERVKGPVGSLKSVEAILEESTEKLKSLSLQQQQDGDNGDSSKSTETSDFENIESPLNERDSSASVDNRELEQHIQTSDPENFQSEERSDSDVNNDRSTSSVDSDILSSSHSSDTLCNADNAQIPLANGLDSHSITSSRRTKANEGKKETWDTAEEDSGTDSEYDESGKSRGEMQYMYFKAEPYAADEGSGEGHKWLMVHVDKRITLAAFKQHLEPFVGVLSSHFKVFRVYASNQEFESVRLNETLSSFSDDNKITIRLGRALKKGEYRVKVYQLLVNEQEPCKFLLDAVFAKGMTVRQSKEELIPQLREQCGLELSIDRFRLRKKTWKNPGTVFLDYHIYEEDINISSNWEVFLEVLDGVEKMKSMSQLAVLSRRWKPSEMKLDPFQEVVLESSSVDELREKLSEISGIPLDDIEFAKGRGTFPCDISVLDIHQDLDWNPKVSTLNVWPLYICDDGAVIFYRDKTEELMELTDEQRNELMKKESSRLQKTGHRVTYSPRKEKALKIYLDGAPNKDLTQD
Outline: as §1

USP48 = biological target: T3, USP48 (UniProt Q86UV5)
T3 sequence (whole entry): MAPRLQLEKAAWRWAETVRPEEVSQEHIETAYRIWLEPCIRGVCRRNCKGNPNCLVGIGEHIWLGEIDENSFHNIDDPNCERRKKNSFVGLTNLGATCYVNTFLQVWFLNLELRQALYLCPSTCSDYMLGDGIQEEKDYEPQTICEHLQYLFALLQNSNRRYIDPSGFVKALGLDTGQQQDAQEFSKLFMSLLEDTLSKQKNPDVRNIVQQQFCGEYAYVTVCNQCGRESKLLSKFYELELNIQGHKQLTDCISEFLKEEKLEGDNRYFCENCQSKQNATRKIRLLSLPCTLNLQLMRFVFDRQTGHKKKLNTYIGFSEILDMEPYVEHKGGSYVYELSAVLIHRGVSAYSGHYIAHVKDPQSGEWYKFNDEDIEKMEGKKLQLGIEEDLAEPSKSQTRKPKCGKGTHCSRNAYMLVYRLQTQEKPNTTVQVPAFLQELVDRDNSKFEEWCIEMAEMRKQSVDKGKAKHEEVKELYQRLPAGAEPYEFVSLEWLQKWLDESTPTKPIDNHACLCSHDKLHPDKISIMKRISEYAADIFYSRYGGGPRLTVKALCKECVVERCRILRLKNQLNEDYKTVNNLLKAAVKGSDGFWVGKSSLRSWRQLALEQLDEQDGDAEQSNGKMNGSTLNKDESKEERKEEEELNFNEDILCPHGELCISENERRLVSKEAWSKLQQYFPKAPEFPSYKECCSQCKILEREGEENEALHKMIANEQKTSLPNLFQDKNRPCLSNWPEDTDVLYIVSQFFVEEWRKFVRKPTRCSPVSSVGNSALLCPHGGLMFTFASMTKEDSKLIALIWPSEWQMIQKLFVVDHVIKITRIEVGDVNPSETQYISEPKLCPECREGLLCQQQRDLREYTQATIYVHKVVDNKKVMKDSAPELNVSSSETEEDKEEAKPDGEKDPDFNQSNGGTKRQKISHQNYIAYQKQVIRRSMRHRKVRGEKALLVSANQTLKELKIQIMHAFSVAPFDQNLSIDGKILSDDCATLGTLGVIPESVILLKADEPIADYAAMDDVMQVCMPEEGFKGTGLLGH
Outline: as §1

USP5 = biological target: T4, USP5 (UniProt P45974)
T4 sequence (whole entry): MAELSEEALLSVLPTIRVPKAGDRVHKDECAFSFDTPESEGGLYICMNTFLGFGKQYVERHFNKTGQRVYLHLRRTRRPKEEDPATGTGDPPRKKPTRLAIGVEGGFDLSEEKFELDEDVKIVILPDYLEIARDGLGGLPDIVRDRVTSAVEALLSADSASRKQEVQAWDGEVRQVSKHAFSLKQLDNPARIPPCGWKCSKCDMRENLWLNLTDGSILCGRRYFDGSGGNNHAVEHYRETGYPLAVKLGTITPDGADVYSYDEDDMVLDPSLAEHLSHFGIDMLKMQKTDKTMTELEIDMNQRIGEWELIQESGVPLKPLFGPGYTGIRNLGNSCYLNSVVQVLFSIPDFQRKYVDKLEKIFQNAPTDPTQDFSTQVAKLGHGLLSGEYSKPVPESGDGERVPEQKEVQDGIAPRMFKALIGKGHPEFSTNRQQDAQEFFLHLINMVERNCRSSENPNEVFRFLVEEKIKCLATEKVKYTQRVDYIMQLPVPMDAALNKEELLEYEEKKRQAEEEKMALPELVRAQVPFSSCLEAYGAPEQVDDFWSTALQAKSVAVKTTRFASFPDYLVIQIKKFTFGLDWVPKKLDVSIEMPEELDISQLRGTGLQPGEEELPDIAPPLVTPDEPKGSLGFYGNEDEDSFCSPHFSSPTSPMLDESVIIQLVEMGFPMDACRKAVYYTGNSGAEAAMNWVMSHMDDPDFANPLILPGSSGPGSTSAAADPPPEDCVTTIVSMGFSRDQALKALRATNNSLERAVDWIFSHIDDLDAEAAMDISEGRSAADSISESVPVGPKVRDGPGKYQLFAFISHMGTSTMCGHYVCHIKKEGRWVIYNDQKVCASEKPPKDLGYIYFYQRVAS
Outline: as §1

USP54 = USP54 (UniProt Q70EL1)
Outline: as §1

USP7 = USP7 (UniProt Q93009)
Chain of USP7 (Q93009 whole entry, looked up): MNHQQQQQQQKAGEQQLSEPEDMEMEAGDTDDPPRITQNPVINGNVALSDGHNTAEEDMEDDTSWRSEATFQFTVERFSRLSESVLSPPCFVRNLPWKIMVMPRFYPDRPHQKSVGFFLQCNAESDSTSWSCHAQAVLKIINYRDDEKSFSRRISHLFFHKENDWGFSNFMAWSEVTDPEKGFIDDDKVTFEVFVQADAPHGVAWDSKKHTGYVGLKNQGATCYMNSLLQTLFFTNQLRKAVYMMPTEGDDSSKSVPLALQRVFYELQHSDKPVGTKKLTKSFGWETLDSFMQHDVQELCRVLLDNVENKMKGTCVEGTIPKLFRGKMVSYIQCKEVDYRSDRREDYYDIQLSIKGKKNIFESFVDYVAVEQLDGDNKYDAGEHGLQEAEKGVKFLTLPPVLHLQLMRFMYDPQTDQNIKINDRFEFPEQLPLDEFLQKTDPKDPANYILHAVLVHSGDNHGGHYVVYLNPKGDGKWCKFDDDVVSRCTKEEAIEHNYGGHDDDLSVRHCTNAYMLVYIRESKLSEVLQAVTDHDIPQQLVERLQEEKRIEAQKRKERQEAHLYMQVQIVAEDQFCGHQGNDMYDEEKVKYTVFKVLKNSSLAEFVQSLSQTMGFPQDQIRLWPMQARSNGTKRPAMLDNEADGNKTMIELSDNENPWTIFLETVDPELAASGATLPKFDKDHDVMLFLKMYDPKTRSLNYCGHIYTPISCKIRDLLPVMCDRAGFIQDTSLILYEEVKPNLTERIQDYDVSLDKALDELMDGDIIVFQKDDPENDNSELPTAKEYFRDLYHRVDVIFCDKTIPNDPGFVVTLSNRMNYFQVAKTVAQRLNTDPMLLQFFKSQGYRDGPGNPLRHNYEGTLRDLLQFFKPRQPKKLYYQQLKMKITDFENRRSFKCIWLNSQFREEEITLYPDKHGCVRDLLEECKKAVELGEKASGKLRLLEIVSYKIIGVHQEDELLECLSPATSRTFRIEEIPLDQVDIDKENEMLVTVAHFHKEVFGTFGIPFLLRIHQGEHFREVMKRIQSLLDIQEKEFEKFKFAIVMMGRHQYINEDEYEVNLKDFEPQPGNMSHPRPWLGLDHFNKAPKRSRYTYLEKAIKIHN
Outline: as §1

USP8 = biological target: T5, USP8 (UniProt P40818)
T5 sequence (whole entry): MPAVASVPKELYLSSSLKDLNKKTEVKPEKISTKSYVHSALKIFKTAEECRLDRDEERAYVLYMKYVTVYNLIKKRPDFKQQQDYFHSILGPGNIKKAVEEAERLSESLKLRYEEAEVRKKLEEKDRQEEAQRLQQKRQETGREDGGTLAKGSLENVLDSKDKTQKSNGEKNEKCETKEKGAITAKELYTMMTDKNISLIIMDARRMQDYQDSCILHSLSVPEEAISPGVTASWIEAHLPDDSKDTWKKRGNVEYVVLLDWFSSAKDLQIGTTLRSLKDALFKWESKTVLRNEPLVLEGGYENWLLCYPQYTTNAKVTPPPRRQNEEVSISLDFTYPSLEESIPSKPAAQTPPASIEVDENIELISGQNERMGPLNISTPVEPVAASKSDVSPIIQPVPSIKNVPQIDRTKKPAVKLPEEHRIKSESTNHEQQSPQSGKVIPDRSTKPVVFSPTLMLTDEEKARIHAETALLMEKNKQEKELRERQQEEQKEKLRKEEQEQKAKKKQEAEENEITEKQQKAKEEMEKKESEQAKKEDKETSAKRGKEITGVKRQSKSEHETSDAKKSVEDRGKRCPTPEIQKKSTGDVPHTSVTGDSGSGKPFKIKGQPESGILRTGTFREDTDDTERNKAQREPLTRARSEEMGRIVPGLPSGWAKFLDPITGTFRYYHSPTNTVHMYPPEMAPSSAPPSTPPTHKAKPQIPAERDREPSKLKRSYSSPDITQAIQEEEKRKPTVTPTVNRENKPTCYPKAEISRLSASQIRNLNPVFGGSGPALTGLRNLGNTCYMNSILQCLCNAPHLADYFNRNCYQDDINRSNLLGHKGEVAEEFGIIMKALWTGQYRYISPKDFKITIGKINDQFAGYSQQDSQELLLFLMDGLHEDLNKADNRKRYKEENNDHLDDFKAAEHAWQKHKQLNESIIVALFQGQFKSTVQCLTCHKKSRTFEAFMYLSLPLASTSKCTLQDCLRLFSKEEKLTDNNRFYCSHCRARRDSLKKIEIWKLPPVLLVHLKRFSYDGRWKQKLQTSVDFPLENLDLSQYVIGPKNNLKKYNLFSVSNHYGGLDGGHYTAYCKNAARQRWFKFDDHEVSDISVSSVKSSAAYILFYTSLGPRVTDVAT
Outline: as §1

USP9X = USP9X (UniProt Q93008)
Chain of USP9X (Q93008 whole entry): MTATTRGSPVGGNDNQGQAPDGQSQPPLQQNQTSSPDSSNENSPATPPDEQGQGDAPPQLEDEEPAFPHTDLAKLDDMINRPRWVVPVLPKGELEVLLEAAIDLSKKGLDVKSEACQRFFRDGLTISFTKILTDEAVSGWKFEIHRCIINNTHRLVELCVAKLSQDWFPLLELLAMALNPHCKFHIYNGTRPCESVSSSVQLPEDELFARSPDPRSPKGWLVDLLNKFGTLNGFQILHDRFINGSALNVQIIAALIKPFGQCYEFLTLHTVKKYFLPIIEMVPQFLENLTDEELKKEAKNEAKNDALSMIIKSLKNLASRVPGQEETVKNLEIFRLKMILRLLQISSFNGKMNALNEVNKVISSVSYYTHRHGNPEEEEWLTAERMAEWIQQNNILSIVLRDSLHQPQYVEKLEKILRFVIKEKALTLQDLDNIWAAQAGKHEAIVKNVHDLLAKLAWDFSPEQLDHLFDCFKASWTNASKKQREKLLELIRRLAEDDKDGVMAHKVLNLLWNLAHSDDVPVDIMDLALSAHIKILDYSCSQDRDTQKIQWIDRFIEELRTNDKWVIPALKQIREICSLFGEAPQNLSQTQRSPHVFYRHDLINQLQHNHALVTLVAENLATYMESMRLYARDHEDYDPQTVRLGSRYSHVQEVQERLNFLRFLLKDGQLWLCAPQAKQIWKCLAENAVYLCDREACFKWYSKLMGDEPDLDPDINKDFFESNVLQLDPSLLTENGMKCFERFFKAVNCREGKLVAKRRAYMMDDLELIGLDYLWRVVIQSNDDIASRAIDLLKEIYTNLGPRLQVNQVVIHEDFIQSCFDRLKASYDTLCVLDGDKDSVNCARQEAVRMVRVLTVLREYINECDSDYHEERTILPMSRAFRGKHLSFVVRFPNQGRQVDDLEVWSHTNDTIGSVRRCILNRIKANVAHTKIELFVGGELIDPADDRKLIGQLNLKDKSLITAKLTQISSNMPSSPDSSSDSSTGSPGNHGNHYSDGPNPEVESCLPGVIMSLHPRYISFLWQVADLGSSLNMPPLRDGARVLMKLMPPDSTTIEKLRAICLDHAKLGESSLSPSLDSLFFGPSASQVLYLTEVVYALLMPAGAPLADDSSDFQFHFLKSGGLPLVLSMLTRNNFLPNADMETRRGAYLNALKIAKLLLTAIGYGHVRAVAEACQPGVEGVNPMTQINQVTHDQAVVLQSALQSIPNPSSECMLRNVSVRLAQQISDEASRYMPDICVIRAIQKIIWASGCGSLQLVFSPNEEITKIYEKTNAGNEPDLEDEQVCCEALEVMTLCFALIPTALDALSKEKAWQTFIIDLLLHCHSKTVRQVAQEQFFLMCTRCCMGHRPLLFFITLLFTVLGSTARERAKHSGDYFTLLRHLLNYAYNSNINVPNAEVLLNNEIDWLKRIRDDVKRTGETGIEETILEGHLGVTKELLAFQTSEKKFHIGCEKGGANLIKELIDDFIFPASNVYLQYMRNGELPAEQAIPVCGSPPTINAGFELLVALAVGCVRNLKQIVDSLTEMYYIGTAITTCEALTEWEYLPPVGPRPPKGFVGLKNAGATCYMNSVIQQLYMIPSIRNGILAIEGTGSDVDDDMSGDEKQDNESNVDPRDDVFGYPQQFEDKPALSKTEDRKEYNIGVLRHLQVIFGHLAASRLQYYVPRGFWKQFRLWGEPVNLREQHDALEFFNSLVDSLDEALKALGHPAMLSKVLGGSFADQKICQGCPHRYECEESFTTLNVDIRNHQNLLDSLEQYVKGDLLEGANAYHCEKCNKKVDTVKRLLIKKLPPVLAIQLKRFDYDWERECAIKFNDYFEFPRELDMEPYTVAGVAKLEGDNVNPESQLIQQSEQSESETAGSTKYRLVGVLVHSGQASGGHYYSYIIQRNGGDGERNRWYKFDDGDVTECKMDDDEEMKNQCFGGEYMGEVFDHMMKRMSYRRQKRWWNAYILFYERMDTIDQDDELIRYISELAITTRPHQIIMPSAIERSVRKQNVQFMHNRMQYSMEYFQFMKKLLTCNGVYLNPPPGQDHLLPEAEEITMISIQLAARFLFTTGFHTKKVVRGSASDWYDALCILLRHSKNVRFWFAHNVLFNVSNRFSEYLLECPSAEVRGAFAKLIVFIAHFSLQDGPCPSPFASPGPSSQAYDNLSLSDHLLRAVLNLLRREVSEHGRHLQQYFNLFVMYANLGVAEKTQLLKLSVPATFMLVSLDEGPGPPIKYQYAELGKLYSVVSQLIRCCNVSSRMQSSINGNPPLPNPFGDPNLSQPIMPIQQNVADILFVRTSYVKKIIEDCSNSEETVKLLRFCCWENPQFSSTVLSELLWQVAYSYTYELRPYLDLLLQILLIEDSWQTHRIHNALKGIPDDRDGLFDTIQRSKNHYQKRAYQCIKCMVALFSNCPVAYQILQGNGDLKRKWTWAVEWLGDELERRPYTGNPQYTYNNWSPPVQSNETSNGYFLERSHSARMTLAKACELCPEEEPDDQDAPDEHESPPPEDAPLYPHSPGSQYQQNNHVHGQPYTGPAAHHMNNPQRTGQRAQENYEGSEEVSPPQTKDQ
Outline: as §1

UniProt O00487 = biological target: UniProt O00487
Chain of UniProt O00487 (O00487 whole entry): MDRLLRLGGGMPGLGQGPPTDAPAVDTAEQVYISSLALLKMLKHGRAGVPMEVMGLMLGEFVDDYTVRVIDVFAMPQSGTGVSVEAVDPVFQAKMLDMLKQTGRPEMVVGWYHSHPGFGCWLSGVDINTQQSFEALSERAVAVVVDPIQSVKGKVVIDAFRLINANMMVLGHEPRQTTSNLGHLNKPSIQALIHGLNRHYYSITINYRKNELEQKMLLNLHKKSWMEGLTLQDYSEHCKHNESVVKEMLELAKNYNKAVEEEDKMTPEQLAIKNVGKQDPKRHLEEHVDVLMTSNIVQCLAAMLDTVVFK
Outline: as §1

Measured: log2 ratio of Biotin-Ahx-Ub-VS probe labelling

Cc1cc(C2CCCN2C(=O)CCl)nn1C.Cl (stereo not given)
inactive: USP42 0.512 | USP46 -0.144 | USP47 -0.308 | USP48 -0.159 | USP5 -0.0636 | USP54 -0.39 | USP7 -0.329 | USP8 -0.274 | USP9X -0.131 | UniProt O00487 -0.229
